# Calls of active or inactive are those of the source. How the source made its calls: active means hit-call score of the fitted dose curve at least 0.9, where 1 is the maximum; inactive means score below 0.9.
# Read-out: Transforming growth factor beta 1 (TGFb1), TGFB1 (gene 7040)
# Assay: BSK_KF3CT_TGFb1: BioMAP Diversity Plus: KF3CT Assay for Transforming growth factor beta 1 (TGFb1) Biomarker Activity (AID 2283072)
# Settings: primary human keratinocytes with fibroblasts; actives raise or lower the signal
# Procedure: BSK_KF3CT is a cell-based, multiplexed-readout assay that uses keratinocytes and foreskin fibroblasts, a human skin primary cell co-culture, with measurements taken at 24 hours after chemical dosing in a 96-well plate.BSK_KF3CT_TGFb1 is an assay component measured in the BSK_KF3CT assay. It measures TGF-b1 antibody related to regulation of gene expression using ELISA technology.Data from the assay component BSK_KF3CT_TGFb1 was analyzed into 1 assay endpoint. This assay endpoint, BSK_KF3CT_TGFb1, was analyzed with bidirectional fitting relative to DMSO as the negative control and baseline of activity. Using a type of binding reporter, gain or loss-of-signal activity can be used to understand changes in the signaling as they relate to the gene TGFB1. Furthermore, this assay endpoint can be referred to as a primary readout, because this assay has produced multiple assay endpoints where this one serves a signaling function. To generalize the intended target to other relatable targets, this assay endpoint is annotated to the growth factor intended target family, where the subfamily is transforming growth factor beta.
# The levels of cell surface (or secreted, indicated by the prefix "s") biomarker endpoints were measured by ELISA. Overt cytotoxicity to cells in confluent adherent cultures (all systems other than the BT system) was assessed by measuring total protein levels using sulforhodamine B (SRB) staining in parallel cultures at the time of biomarker measurements, indicated as SRB endpoints. For proliferation assays for adherent cell types, individual cell types are cultured at sub-confluence and relative cell numbers quantified by SRB staining at time points optimized for each system (48 h: 3C and CASM3C systems; 72 h: BT and HDF3CGF systems; 96 h: SAg system). SRB was performed by staining cells with 0.1% SRB after fixation with 10% TCA and reading wells at 560 nm.Viability and proliferation of PBMC (T cells) was quantified by Alamar Blue reduction for the SAg and BT systems. For PBMC viability (referred to as PBMC Cytotoxicity within the assay endpoint names), cells were plated (75,000/well in a 96-well plate) and then chemical samples added for 1 h before addition of activators, SEB and TSST-1 (20 ng/mL final concentration each). Cells were incubated for 90 h. Then, Alamar Blue (20 uL/well) (Invitrogen, Cat DAL1100) was added for 6 h, and the plates were read with a fluorescence microplate reader at 546/580 nm (excitation/emission). For PBMC proliferation, cells were plated and activated as above but incubated for only 16 h prior to addition of Alamar Blue. Plates were read after 6 h.
SMILES,outcome,AC50
CC[N+](CC)(CC)Cc1ccccc1,inactive,–
N=C(N)c1ccc(OCCCCCOc2ccc(C(=N)N)cc2)cc1,inactive,–
O=C1OC2(c3ccccc31)c1cc(I)c(O)c(I)c1Oc1c2cc(I)c(O)c1I,–,3.45 µM (active)
COc1cc(OC)nc(NC(=O)NS(=O)(=O)Nc2ccccc2C(=O)N(C)C)n1,inactive,–
Cc1ccc(C(=O)c2ccccc2)cc1,–,30.8 µM (active)
NC(=NCCCCCCN=C(N)/N=C(\N)Nc1ccc(Cl)cc1)/N=C(\N)Nc1ccc(Cl)cc1,–,2.35 µM (active)
CN(Cc1cnc2nc(N)nc(N)c2n1)c1ccc(C(=O)N[C@@H](CCC(=O)O)C(=O)O)cc1,inactive,–
CC(=O)Nc1ccc(O)cc1,inactive,–
CCCCCCCCCCCCOS(=O)(=O)O,–,33.4 µM (active)
O=C1c2ccc(O)c(O)c2C(=O)c2c(O)ccc(O)c21,inactive,–
CCCCCCCCCCCCCCC,inactive,–
CCCCC(CC)C(=O)O (stereo not given),inactive,–
OCCN1CN(CCO)CN(CCO)C1,–,3.97 µM (active)
C=COC(=O)C(C)(C)CCCCCC,inactive,–
CCCCc1oc2ccccc2c1C(=O)c1cc(I)c(OCCN(CC)CC)c(I)c1,–,5.6 µM (active)
CN(C)CCOC(c1ccccc1)c1ccccc1,inactive,–
O=C(c1ccccc1)c1ccccc1,inactive,–
O=C(CCCN1CCC(O)(c2ccc(Cl)cc2)CC1)c1ccc(F)cc1,inactive,–
CCCCCc1ccc(O)cc1,–,5.62 µM (active)
Cc1cccc2c1ccc1ccccc12,inactive,–

SMILES,outcome,AC50
C[C@]12CC[C@@H]3c4ccc(O)cc4CC[C@H]3[C@@H]1C[C@@H](O)[C@@H]2O,inactive,–
CCCCCCCCCCCCCCCCCC[N+](C)(C)Cc1ccccc1,inactive,–
Cc1ccc(N=Nc2c(O)ccc3ccccc23)c(C)c1,inactive,–
CCC(C)c1ccccc1O (stereo not given),inactive,–
CCCCC(CC)C(=O)OCCOCCOCCOCCOC(=O)C(CC)CCCC (stereo not given),inactive,–
Cc1[nH]nc2c1N=C(c1ccccc1Cl)c1cc([N+](=O)[O-])ccc1N2,inactive,–
O=C1NS(=O)(=O)c2ccccc21,inactive,–
CC(C)(C)c1ccc(O)c(O)c1,inactive,–
CN(C)c1ccc(C(=C2C=CC(=[N+](C)C)C=C2)c2ccccc2)cc1,–,0.194 µM (active)
CS(=O)(=O)c1ccc([C@@H](CC2CCCC2)C(=O)Nc2cnccn2)cc1Cl,inactive,–
C=CC(C)(CCC=C(C)C)OC(C)=O (stereo not given),inactive,–
Clc1ccc(Nc2nnc(Cc3ccncc3)c3ccccc23)cc1,–,1.99 µM (active)
C=CC(=C)CC/C=C(\C)CCC=C(C)C,inactive,–
CCCCC=O,inactive,–
CCOC(=O)CN[C@@H](C(=O)N1CC[C@H]1C(=O)NCc1ccc(/C(N)=N/O)cc1)C1CCCCC1,inactive,–
COCN(COC)c1nc(N(COC)COC)nc(N(COC)COC)n1,inactive,–
O=C(NO)c1ccccc1,inactive,–
O=C(NCc1ncc(C(F)(F)F)cc1Cl)c1c(Cl)cccc1Cl,inactive,–
CC1=NN(c2ccccc2)C(=O)C1,inactive,–
COc1cccc(O)c1,inactive,–

# Reference: PubChem BioAssay (EPA / NIEHS)
